From PubChem BioAssay (NCI)
Compounds without any hit were thinned out: in the full panel of roughly 83,000, 20% have a hit.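 Single-concentration screen, 48 h exposure, 96-well plates. Endpoint: percent growth. Below 10 = active.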 Values without a mark were called inactive. Active and inactive are the calls of the source.

How the values were obtained:
Assay in all cases: NCI-60 one-dose screen, 48 h (100 = growth as untreated, 0 = no growth, -100 = all killed)
Details in all cases: 10 µM unless noted
DU-145 prostate = tested on: DU-145 prostate
K-562 leukemia = tested on: K-562 leukemia
MALME-3M melanoma = tested on: MALME-3M melanoma
MDA-MB-231 breast = tested on: MDA-MB-231 breast
RXF 393 renal = tested on: RXF 393 renal
SF-268 CNS = tested on: SF-268 CNS
SF-295 CNS = tested on: SF-295 CNS
SF-539 CNS = tested on: SF-539 CNS
UACC-257 melanoma = tested on: UACC-257 melanoma
M14 melanoma = tested on: M14 melanoma
HCT-15 colon = tested on: HCT-15 colon
HT29 colon = tested on: HT29 colon
SNB-75 CNS = tested on: SNB-75 CNS
SNB-19 CNS = tested on: SNB-19 CNS
U251 CNS = tested on: U251 CNS
PC-3 prostate = tested on: PC-3 prostate
SK-MEL-5 melanoma = tested on: SK-MEL-5 melanoma
UACC-62 melanoma = tested on: UACC-62 melanoma
LOX IMVI melanoma = tested on: LOX IMVI melanoma
SK-MEL-28 melanoma = tested on: SK-MEL-28 melanoma

SMILES	growth (DU-145 prostate) [%]	growth (K-562 leukemia)	growth (MALME-3M melanoma) [%]	growth (MDA-MB-231 breast) [%]	growth (RXF 393 renal)	growth (SF-268 CNS) [%]	growth (SF-295 CNS) [%]	growth (SF-539 CNS)	growth (UACC-257 melanoma) [%]	growth (M14 melanoma) [%]	growth (HCT-15 colon)	growth (HT29 colon) [%]	growth (SNB-75 CNS)	growth (SNB-19 CNS) [%]	growth (U251 CNS) [%]	growth (PC-3 prostate) [%]	growth (SK-MEL-5 melanoma)	growth (UACC-62 melanoma)	growth (LOX IMVI melanoma)	growth (SK-MEL-28 melanoma) [%]
O=C1c2cccc3cccc(c23)C(=O)N1Nc1nc(N2CCOCC2)nc(N2CCN(c3ccccc3)CC2)n1	55	18.4%	21.7	56.3	30.9%	53.8	20.6	50.2%	71.8	19.4	33.7%	24.3	21.4%	45.6	59.3	43.4	4.98% (active)	32.2%	39.2%	52.5
CCOC(=O)c1sc2ncc(-c3ccc(C)cc3)n2c1C	97.5	79.4%	84.2	85.6	107%	106	96.7	93.8%	98.3	87.1	90.1%	93.1	74.7%	94.5	96.2	81	95.1%	72.6%	85.2%	102
COc1cc(/C=C/C(=O)/C=C/c2cc(OC)c3c(c2OC)OCO3)c(OC)c2c1OCO2	28.3	12.4%	46.7	46	16.6%	48.7	89.7	29.4%	54.1	31.7	31.9%	68.5	33.4%	55.4	11.5	41	45.1%	25.5%	32.9%	55.6
COc1ccc(-c2[nH]c3ccc(OC)cc3c2/C=C(\C#N)S(=O)(=O)c2ccccc2)cc1	17.3	19.8%	61.3	14.9	-7.82% (active)	33.8	10.6	-37.8% (active)	81.7	25.3	22.6%	13.2	8.92% (active)	31.1	24.8	24.8	-25.5% (active)	22%	36.4%	43.2
O=C(S)CNC(=O)c1ccccc1	98.8	95.1%	84.2	97.6	92.7%	86.5	111	93.4%	98	95.9	112%	99.5	96.3%	94.9	95.3	91.2	99.7%	106%	98.2%	104
CS(=O)(=O)Nc1cc(-c2ccc3ncnc(Nc4cccc(Cl)c4F)c3c2)cnc1Cl	63	53.4%	18.2	13.7	-24% (active)	24.2	34.7	27.8%	40.1	50.1	41.9%	47.6	9.28% (active)	46.4	33.6	41.4	24.7%	8.37% (active)	4.21% (active)	24.6
COc1ccc(/C=C/c2c(C(=O)/C=C/c3ccc(Cl)cc3)c(C)nc3ccccc23)cc1	13.8	9.27% (active)	28	34.1	-18.6% (active)	58.7	42.2	14.4%	38.8	14.7	-0.536% (active)	13.6	50.6%	25	19.4	29.2	39.2%	33.7%	-62.2% (active)	23.8
CC(=O)c1ccc(Nc2nc(C(C)=O)c(C)s2)cc1	102	88.7%	105	98	101%	98	98.6	103%	103	104	97.4%	100	73.6%	97.5	100	95.3	99.9%	96.1%	99.9%	103
